# Experimental data: PubChem BioAssay (NCATS)
# Inconclusive results are not listed. The source made the active and inactive calls. Calls come from the whole dose curve; as a rule, active = well fitted inhibition curve with a large enough effect; inconclusive = small, poorly fitted or top-dose-only effect; inactive = flat fitted curve, though single readings scatter.
# Tested on: CRL-7250
# Experiment: qHTS assay to identify novel small-molecules to repurpose for Merkel cell carcinoma treatment (AID 1296009); note: nearly all actives have a fitted effect of over 60% in size
# Settings: MCC and control cell lines, CellTiter-Glo viability, 72 h; series mostly up to 92 µM; activity change, negative = cytotoxicity: at the top concentration
# Summary of the method: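 After compound transfer in DMSO, plates were kept 72 hr at 37 degree celsius. Luminescent ATP signal from CellTiter-Glo served as viability measure, normalized against DMSO and no-cell controls.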
row,SMILES,outcome
1,COc1cc(OC)cc(C(=O)Nc2ccc(Cl)c(-c3nc4ccc(N(C)C)cc4[nH]3)c2)c1,inactive
2,CC(=O)O[C@@H](C[C@@H]1C=C(C)C(=O)O1)[C@H](C)[C@H]1CCC2[C@@]3(C)CC[C@H](O[C@@H]4O[C@H](CO)[C@@H](O)[C@H](O)[C@H]4O[C@@H]4O[C@@H](C)[C@H](O)[C@@H](O)[C@H]4O)C(C)(C)C3CC[C@@]2(C)[C@@]12COC(=O)C2 (stereo not given in full),inactive [at 9.27 µM]
3,O=C(/C=C/c1ccc(O)cc1)OC[C@H]1O[C@H](O[C@@]2(CO)O[C@@H](CO)[C@H](O)[C@H]2O)[C@H](O)[C@@H](O)[C@@H]1O,inactive [at 17.4 µM]
4,COC(=O)[C@@H](O)[C@H]1[C@@]2(C)CC3(O)[C@@H](C(=O)[C@H]2O)[C@]24O[C@]25CC(=O)O[C@@H](c2ccoc2)[C@]5(C)CCC4[C@]13C (stereo not given in full),inactive [at 17.4 µM]
5,C=C(C(=O)OC)C1C(O)CC2(C)C(=O)CCC(O)(CO)C2C1O (stereo not given),inactive
6,CC1C(O)C(O)C2C(C(=O)OCCc3ccc(O)cc3)=COC(O[C@@H]3O[C@H](CO)[C@@H](O)[C@H](O)[C@H]3O)C12 (stereo not given in full),inactive [at 17.4 µM]
7,CC(C)(O)C1=CCC23COC(C2)C(O)(C(=O)O)CCC13 (stereo not given),inactive
8,C/C=C(\C)C1C(C)=CC2CCC(OS(=O)(=O)O)C(C)C2C1/C=C/C=C/C(=O)O (stereo not given),inactive [at 17.4 µM]
9,C=CC(C)(O)CC/C=C(/C)C(=O)OC1C(OC2OCC(OC3OC(CO)C(O)C(O)C3O)C(OC3OCC(O)C(OC4OC(C)C(O)C(O)C4O)C3O)C2O)COC(OC(=O)C23CCC(C)(C)CC2C2=CCC4C5(C)CCC(OC6OC(CO)C(OC7OC(CO)C(O)C(OC8OCC(O)C(O)C8O)C7O)C(O)C6O)C(C)(C)C5CCC4(C)C2(C)CC3O)C1O (stereo not given),inactive [at 4.96 µM]
10,Cc1ccc2c(c1)C=Cc1cc(C)ccc1C2c1cn(Cc2ccc(C(=O)Nc3nn[nH]n3)o2)c(=O)[nH]c1=S,inactive
11,CC(=O)OC1C(O)C2C(C)C3=CC(=O)OC3(O)CC2C2(C)CCCC(C)(CO)C12 (stereo not given),inactive [at 17.4 µM]
12,CC(=O)OC1CC(C)C2(CCC3(CC(=O)OC3O)O2)C2(C)CCCC(C)(C)C12 (stereo not given),inactive [at 17.4 µM]
13,Oc1ccc([C@H]2COc3cc(O)ccc3C2)cc1,inactive
14,COc1cc2ncnc(Nc3ccc(F)c(Cl)c3)c2cc1O,inactive
15,O=C(Nc1ccccc1C(=O)NC1CCCCNC1=O)c1cc2ccccc2s1 (stereo not given),inactive
16,COc1ccc2cc(C(C)C(=O)Oc3ccc(C(N)=S)cc3)ccc2c1 (stereo not given),inactive
17,CC(=O)OC[C@@]12[C@H](O)C[C@]3(C)C(=CCC4[C@@]5(C)CC[C@H](O[C@@H]6O[C@H](C(=O)O)[C@@H](O[C@@H]7O[C@H](CO)[C@@H](O)[C@H](O)[C@H]7O)[C@H](O)[C@H]6O[C@@H]6O[C@H](CO)[C@@H](O)[C@H](O)[C@H]6O)[C@](C)(CO)C5CC[C@]43C)[C@@H]1CC(C)(C)[C@@H](OC(C)=O)[C@@H]2O (stereo not given in full),inactive [at 9.27 µM]
18,COC(=O)[C@@H]1C2CC3c4[nH]c5ccccc5c4CCN3CC2CC[C@@H]1O (stereo not given in full),inactive
19,CCC(C)/C=C(C)/C=C/C1=CC2=C(Cl)C(=O)C(C)(OC(C)=O)C(=O)C2=CN1CCCC(=O)O (stereo not given),inactive [at 17.4 µM]
20,COc1c2c(c(C)c3c1C(=O)OC3)OC1(C)CC(O)C34OC(OC)(OC3(C)C)C(O)CC4(C)C1C2 (stereo not given),inactive [at 17.4 µM]

row,SMILES,outcome
1,C=C1C(=O)OC2CC(C)=C(C(C)CCCO)C(O)C12 (stereo not given),inactive
2,Cc1nnc(-c2ccc3occ(-c4ccc(S(C)=O)cc4)c3c2)o1 (stereo not given),inactive
3,CC(=O)c1c(C)cc(O[C@@H]2O[C@H](CO)[C@@H](O)[C@H](O)[C@H]2O)cc1O,inactive
4,O=C1C(Cl)=C(N2CCOCC2)C(=O)N1c1ccc(Cl)c(Cl)c1,inactive [at 17.4 µM]
5,COc1cc(NC(=O)c2cccc(-n3cc(NC(=O)Nc4cccc(C)c4)cn3)c2)cc(OC)c1OC,inactive
6,N#CCc1ccc(O)cc1O[C@@H]1O[C@H](CO)[C@@H](O)[C@H](O)[C@H]1O,inactive
7,CC(=C\C(C)O)/C=C(\C)C(=O)CC1CC(CC(N)=O)CC(=O)O1 (stereo not given),inactive
8,C[C@@H]1CC[C@]2(C(=O)O[C@@H]3O[C@H](CO[C@@H]4O[C@H](CO)[C@@H](O)[C@H](O)[C@H]4O)[C@@H](O)[C@H](O)[C@H]3O)CC[C@]3(C)C(=CCC4[C@@]5(C)CC[C@H](O)[C@](C)(C(=O)O)C5CC[C@]43C)[C@@H]2[C@]1(C)O (stereo not given in full),inactive [at 9.27 µM]
9,COCCN(C)Cc1ccc2nc3sc(C(=O)N(C)C4CCCCC4)cn3c2c1,inactive
10,COC1OC(O)C2(CCC3(O2)C(C)CC2OC(=O)C4(C)CCCC3(C)C24)C1O (stereo not given),inactive
11,CCCC(=O)Nc1cccc(NC(=O)c2ccccc2Br)c1,inactive
12,CC(=O)C1CCC(=O)N1Cc1ccccc1 (stereo not given),inactive
13,COc1ccc(CCC(=O)O)c(O[C@@H]2O[C@H](CO)[C@@H](O)[C@H](O)[C@H]2O)c1,inactive
14,C=C1CC2C3(C)C(O)CC(=O)C(C)(C)C3C(OC(C)=O)C(OC(C)=O)C2(C)C2C(=O)OC(C)(C(=O)OC)C(=O)C12C (stereo not given),inactive [at 17.4 µM]
15,COc1ccc(/C=C/C(=O)O[C@H]2[C@@H]3C=CO[C@@H](O[C@@H]4O[C@H](CO)[C@@H](O)[C@H](O)[C@H]4O)[C@@H]3[C@@]3(CO)O[C@@H]23)cc1O,inactive [at 17.4 µM]
16,C[C@@H]1C(=O)OC[C@H]2C(C(=O)O)=C[C@@H]3CC(C)(C)C[C@]312,inactive
17,CC1CCC2(C(=O)OC3OC(CO)C(O)C(O)C3O)CCC3(C)C(=CCC4C5(C)CCC(O)C(C)(CO)C5CCC43C)C2C1(C)O (stereo not given),inactive [at 17.4 µM]
18,C[C@H]1CC[C@@H]2N(C1)C[C@@H]1[C@H]([C@@H](O)[C@H](O)[C@]3(O)[C@H]1C[C@@]14OC5(O)[C@@H](C[C@@H](O)[C@@H]31)[C@]4(C)CC[C@@H]5O)[C@]2(C)O,inactive [at 17.4 µM]
19,CC1(C)NC2N(C1=O)c1ccccc1C2(O)CC(C(=O)O)n1cnc2ccccc2c1=O (stereo not given),inactive [at 17.4 µM]
20,C/C=C/C=C/C1=C2C(=O)C3(C)C4C(C(=O)CC(O)/C=C/C)=C(O1)C1(C)C2C2(C)OC1(O)C4(C)OC23O (stereo not given),inactive [at 17.4 µM]
